# Screens as filed in PubChem BioAssay.
# Shown are actives, neighbours in structure and some others; about 7.3% of the full set was active somewhere.
# NPC1 promoter act: qHTS Assay for NPC1 Promoter Activators | Huh7 NPC1 promoter luciferase reporter, 24 h | Potency, µM (doses to about 9.22 µM), inactives show top-dose activation, usual class: activators | 320,000 tested, 2.4% active | AID 485313, 2010; also: % of control where 0% means no effect; nearly all actives have a fitted effect of over 60% in size
#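 Readout is luciferase luminescence, reflecting NPC1 promoter activation in stably transfected Huh7 cells after 24 h compound exposure at 37 °C in reduced-serum medium with 10% FBS.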
# FLuc counter: qHTS profiling assay for firefly luciferase inhibitor/activator using purifed enzyme and Km concentrations of substrates (counterscreen for miR-21 project). Luciferin 4-monooxygenase (Photinus pyralis), P08659. purified FLuc, Km substrates, luminescence inhibition. Potency, µM (series often up to 57.5 µM), inactives show top-dose activity change, negative = inhibition, hits mostly inhibitors. 360,000 tested, 6.9% active;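 also: plate controls were vehicle for no effect and reference inhibitor for full effect; nearly all actives have a fitted effect of over 55% in size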
# Target sequence (P08659 whole entry, looked up): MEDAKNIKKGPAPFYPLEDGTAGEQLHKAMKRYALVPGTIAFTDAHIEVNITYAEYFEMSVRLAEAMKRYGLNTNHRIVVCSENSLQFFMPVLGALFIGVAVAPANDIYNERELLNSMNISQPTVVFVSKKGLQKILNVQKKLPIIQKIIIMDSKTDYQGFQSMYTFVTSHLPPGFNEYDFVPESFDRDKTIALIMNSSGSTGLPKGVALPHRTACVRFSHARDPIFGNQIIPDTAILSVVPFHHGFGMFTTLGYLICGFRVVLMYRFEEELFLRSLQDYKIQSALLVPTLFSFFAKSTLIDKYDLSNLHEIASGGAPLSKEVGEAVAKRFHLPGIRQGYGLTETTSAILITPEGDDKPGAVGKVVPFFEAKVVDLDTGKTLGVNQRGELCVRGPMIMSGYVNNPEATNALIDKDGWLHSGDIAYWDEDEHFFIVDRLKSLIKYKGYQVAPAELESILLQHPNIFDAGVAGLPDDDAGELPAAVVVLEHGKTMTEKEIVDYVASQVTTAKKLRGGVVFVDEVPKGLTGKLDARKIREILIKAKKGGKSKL
#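 Purified P. pyralis luciferase, 10 nM final, with Km-level 10 uM D-luciferin and 10 uM ATP in 50 mM Tris acetate pH 7.5, 10 mM Mg acetate, 0.01% Tween-20, 0.05% BSA; 6-point qHTS titration about 60 µM downward; luminescence read.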
# SMN2 splice up: qHTS Assay for Enhancers of SMN2 Splice Variant Expression. AID 1458, 2008. HEK293 SMN2-luciferase splicing reporter, luminescence, 30-36 h. Potency, µM (highest dose often 46.1 µM), for the others: at the top dose activity change, positive = activation, hits mostly activators. 210,000 tested, 2.8% active; also: % of control where 0% means no effect; nearly all actives have a fitted effect of over 55% in size
#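 HEK293 cells carry an SMN2 […]–luciferase reporter in which exon 7 inclusion puts luciferase in frame. Cells were plated 10-12 h before compound addition, then incubated 30-36 h at 37C. ONE-Glo luminescence was read; sodium butyrate at 4.5 mM final served as control.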
# Luc counter: Counterscreen for Luciferase (Kinase-Glo TM) Inhibition. Kinase-Glo luciferase, ATP luminescence, 8 min. 200,000 tested, 0.28% active. Potency, µM (titrated, usually from 38.3 µM), for inactives: at the highest dose activity change, negative = inhibition, actives largely listed as inhibitors. Luciferin 4-monooxygenase (Photuris pensylvanica), Q27757; also: % is scaled to controls: 0 for no effect and ±100 for the full control effect; nearly all actives have a fitted effect of over 60% in size
#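 Substrate mix (final 50 mM imidazole pH 7.2, 50 mM KCl, 7 mM MgCl2, 10 uM ATP, 0.01% Tween 20, 0.05% BSA) plus pin-tool compound, then Kinase-Glo detection mix; 8 min ambient, luminescence read.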
# Rab9 prom act: qHTS Assay for Rab9 Promoter Activators | Huh7 Rab9 promoter-luciferase reporter, luminescence, 24 h | Potency, µM (titrated, usually from 9.22 µM), inactives show at the highest dose activation, negative = inhibition, hits mostly activators | AID 485297, 2010 | 320,000 tested, 2.8% active; also: % of control where 0% means no effect; nearly all actives have a fitted effect of over 60% in size
#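 Luminescence from Amplite-detected luciferase (10 minutes, ambient) reports Rab9 promoter activation. Before that, stable Rab9-luciferase Huh7 cells (1500/well, reduced-serum OP-MEM I plus 10% FBS) were exposed to compound for 24 hours at 37C.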
# The depositor's hits bear a star; ? = inconclusive; / = no result given. Calls follow the shape of the dose curve; as a rule, active = well fitted curve in the direction sought with a large enough effect; inconclusive = small, poorly fitted or top-dose-only effect, or another doubt; inactive = no such curve, though single readings can be large; an effect the other way counts as inactive or inconclusive. Potency is read from the fitted curve at half-maximal effect.
SMILES,NPC1 promoter act,FLuc counter,SMN2 splice up,Luc counter,Rab9 prom act
Cc1nc(NC(=O)c2ccccc2)sc1-c1csc(Nc2ccc(F)cc2)n1,-4.6%,7.57µM*,-46.2%,-9.4%,-1.5%
COc1ccc(NC(=O)Nc2nnc(N3CCCC3)s2)cc1,/,2.5%,/,/,/
CNCC(=O)NCC(=O)N[C@@H](Cc1ccccc1)C(=O)N[C@@H](CC(C)C)C(=O)O,/,/,2.8%,/,/
CCc1ccc(-n2c(=O)c3c4c(sc3n(Cc3ccccc3C#N)c2=O)CCCC4)cc1,/,4.8%,8.0%,/,/
Fc1ccc(Nc2ccc3ccccc3n2)c(F)c1,0.398µM*,0.757µM*,5.01µM*,?,0.126µM*
CC(C)(C)OC(=O)N1CCC(c2c(C(=O)NCc3ccco3)cnn2-c2ccccc2Cl)CC1,/,5.0%,/,/,/
CCOC(=O)c1cn2nc(Oc3ccccc3)ccc2n1,2.24µM*,15.1µM*,/,/,2.82µM*
O=C(Nc1c(C(=O)Nc2cccc(F)c2)oc2ccccc12)c1ccc2c(c1)OCO2,3.2%,8.49µM*,2.3%,-14.1%,20.7%
CC(=O)NNC(=O)c1sc(=S)n2c1[nH]c(=O)c1sccc12,-3.8%,19µM*,3.9%,3.9%,-3.6%
CCc1cc(-c2n[nH]c(C)c2-c2nc3ccccc3s2)c(O)cc1OCC(=O)NN,0.3%,5.0%,-2.6%,4.1%,-2.8%
Cc1ccc(-n2c(SCc3nc(-c4ccccc4C)no3)nnc2-c2ccncc2)cc1C,/,2.2%,?,/,/
CNC(=O)c1c(NC(=O)c2cc(=O)c3ccccc3o2)sc2c1CCC2,/,0.7%,/,/,/
CCCCC(NC(=O)CCc1c(C)c2cc3c4c(oc3c(C)c2oc1=O)CCCC4)C(=O)O (configuration not stated),-6.9%,2.2%,/,/,-4.9%
COc1ccc(-c2cc(=Nc3ccc(C)cc3)c3ccccc3o2)cc1,-6.5%,-0.5%,-20.0%,3.3%,-33.2%
Nc1nc2nn(-c3ccccc3)nc2c(=O)[nH]1,2µM*,4.78µM*,/,/,2.82µM*
CCCn1c(C)cc(C(=O)COC(=O)c2nccnc2N)c1C,1.12µM*,3.38µM*,10µM*,-9.7%,0.447µM*
COc1cc2c(cc1NC(=O)COc1cc(C)ccc1C)oc1ccccc12,/,-5.1%,1.6%,/,/
COC(=O)c1ccccc1NC(=O)C1CCCN(c2nnc(C)c3c(C)n(-c4ccccc4)nc23)C1 (configuration not stated),/,-2.5%,/,/,/
Cc1ccc2nc(-c3ccc(SCC(=O)O)nc3)[nH]c2c1,-3.0%,5.36µM*,18.0%,-12.0%,5.7%
CCOc1cc(/C=C2/SC(=S)NC2=O)ccc1OC(=O)c1ccco1,3.5%,23.9µM*,-4.3%,-1.1%,13.3%
Cc1ccccc1-c1coc2cc(O)ccc2c1=O,-0.8%,-2.6%,4.5%,-1.1%,-4.7%
CCN(CC)S(=O)(=O)c1ccc2c(c1)c(=O)c(C(=O)N(C)Cc1ccccc1)cn2C,/,-1.3%,-2.0%,/,/
CCN(CC)c1ccc(C2C(C(=O)OC)=C(C)NC(C)=C2C(=O)OC)cc1,-4.4%,0.5%,1.2%,-4.0%,-7.7%
COC(=O)c1ccc2nc(Nc3nc4c(F)cc(F)cc4s3)sc2c1,-15.6%,5.36µM*,-84.8%,0.7%,-25.2%
N#CCSc1ccccc1NC(=O)COc1ccc(-c2nnco2)cc1,-2.8%,-17.3%,/,/,-0.9%
SMILES,NPC1 promoter act,FLuc counter,SMN2 splice up,Luc counter,Rab9 prom act
Cc1ccc(CNC(=O)NC2COc3ccccc3C2)cc1 (configuration not stated),/,-1.6%,/,/,/
Cc1cc(NC(=O)/C=C/c2ccccc2)no1,?,12µM*,?,-4.6%,2.82µM*
c1ccn2cc(CSc3nnc4ccccn34)nc2c1,3.55µM*,13.5µM*,17.1%,-14.6%,1µM*
Clc1ccccc1/C=C/c1nc(-c2ccccn2)no1,0.224µM*,0.107µM*,/,/,?
CCN(CC)c1ccc(/C=N/NC(=O)c2ccco2)c(O)c1,-5.3%,5.36µM*,/,/,-17.2%
O=C(Nc1cccc2cccnc12)c1ccc(Cl)cc1,6.8%,30.1µM*,/,/,9.5%
COc1cccc(NC(=O)CC(=O)c2ccccc2)c1,3.55µM*,16.9µM*,/,/,2.82µM*
CCO,/,/,1.6%,/,/
Cc1c(C(=O)Nc2nc3ccccc3[nH]2)oc2c(Cl)cccc12,13.3%,-16.3%,?,7.1%,23.5%
Cc1cccc(C)c1NC(=S)N/N=C/c1ccc(C(=O)O)cc1,-7.4%,-3.6%,/,/,-0.5%
Cc1cc(Nc2ccc(Cl)cc2)nc(N)n1,?,19µM*,15.9%,-3.2%,?
